Results: PubChem BioAssay (EPA / NIEHS)
Values joined by “and” are separate entries in the source; they are usually repeats but may differ in a detail not shown here. Identical values can stand only once. Inconclusive results are not listed. Active and inactive are the calls of the source. How the source made its calls, unless noted: active means hit-call score of the fitted dose curve at least 0.9, where 1 is the maximum; inactive means score below 0.9.

Tests used:
[1] = target: Estrogen receptor (Homo sapiens) + Estrogen receptor beta (Homo sapiens) (UniProt P03372+Q92731); experiment: OT_ER_ERaERb_0480: Odyssey Thera (OT) 8-hour HEK293T Protein-Complementation Assay for Estrogen Receptor-alpha/-beta Heterodimer (AID 2283352; active means hit-call score of the fitted dose curve at least 0.9, where 1 is the maximum)
Summary of the method: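 Compound added to HEK293T cells carrying split-reporter-tagged ER-alpha and ER-beta LBDs, incubated 8 hours, then imaged by laser scanning cytometer. Signal rise in nucleus, or nucleus and cytoplasm, over vehicle was fitted in the positive direction.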

[2] = target: human Caspase 5 (CASP5), CASP5 (gene 838) (UniProt P51878); experiment: NVS_ENZ_hCASP5: NovaScreen (NVS) Enzymatic Assay for human Caspase 5 (CASP5) (AID 2283137; active means hit-call score of the fitted dose curve at least 0.9, where 1 is the maximum)
Summary of the method: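 Recombinant E. coli-expressed human caspase 5 in a cell-free enzyme assay; fluorescence intensity read 2 hours after chemical dosing. Single-concentration duplicate screen at 25 uM, then concentration-response up to 50 uM for hits; DMSO negative control.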

[3] = target: human Dual Specificity Protein Phosphatase 3 (DUSP3), DUSP3 (gene 1845) (UniProt P51452); experiment: NVS_ENZ_hDUSP3: NovaScreen (NVS) Enzymatic Assay for human Dual Specificity Protein Phosphatase 3 (DUSP3) (AID 2283152; active means hit-call score of the fitted dose curve at least 0.9, where 1 is the maximum;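 further: phosphatase activity of recombinant human DUSP3 on a fluorogenic substrate without cells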)
Summary of the method: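 Cell-free assay with recombinant human DUSP3 and fluorogenic substrate, read by fluorescence intensity. Primary screen ran duplicate at 25 uM; actives followed up in concentration series; loss of signal versus DMSO scored.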

[4] = target: human Phosphoinositide 3-kinase alpha (PI3Ka), PIK3CA (gene 5290) (UniProt P42336); experiment: NVS_ENZ_hPI3Ka: NovaScreen (NVS) Enzymatic Assay for human Phosphoinositide 3-kinase alpha (PI3Ka) (AID 2283196; active means hit-call score of the fitted dose curve at least 0.9, where 1 is the maximum)
Summary of the method: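 Chemicals were first screened at 25 uM in duplicate, then hits were run as concentration series up to 50 uM. Enzyme activity was measured by fluorescence after mobility-shift separation, with loss of signal relative to DMSO taken as activity.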

[5] = system: rat Monoamine Oxidase, MAO-A, Central (MAOAC), gene 29253; experiment: NVS_ENZ_rMAOAC: NovaScreen (NVS) Enzymatic Assay for rat Monoamine Oxidase, MAO-A, Central (MAOAC) (AID 2283243; active means hit-call score of the fitted dose curve at least 0.9, where 1 is the maximum;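 further: potency refers to inhibition seen as signal drop below DMSO baseline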)
Summary of the method: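 Rat brain tissue extract served as the cell-free enzyme source; activity was measured by radiometric scintillation counting 1.5 hours after compound addition. Loss of signal relative to DMSO baseline indicated inhibition; primary screen at 25 uM in duplicate.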

[6] = CEETOX_H295R_ANDR: CeeTox H295R High-throughput Steroidogenesis Assay for Androstenedione (ANDR) (AID 2283436); settings: actives raise or lower the signal
Summary of the method: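 H295R human adrenal cells (passages ≤10) were exposed to test chemicals for 48 h; androstenedione in medium was MTBE-extracted and quantified by HPLC-MS/MS against a 7-point standard curve. Bidirectional fitting used DMSO as baseline.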

[7] = CEETOX_H295R_TESTO: CeeTox H295R High-throughput Steroidogenesis Assay for Testosterone (TESTO) (AID 2283457); settings: actives raise or lower the signal
Summary of the method: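 H295R, passage ≤10, 48 h dosing; media extracted with MTBE → HPLC-MS/MS for testosterone; 7-pt standard curve sets LLOQ/ULOQ; bidirectional fit vs DMSO; MTT viability same wells.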

[8] = read-out: Monokine induced gamma interferon (MIG), CXCL9 (gene 4283); experiment: BSK_KF3CT_MIG: BioMAP Diversity Plus: KF3CT Assay for Monokine induced gamma interferon (MIG) Biomarker Activity (AID 2284248); settings: primary human keratinocytes with fibroblasts
Summary of the method: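 KF3CT system: keratinocyte/fibroblast co-culture, 24 h post-dose, MIG by ELISA; activity vs DMSO, positive fitting direction.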

[9] = read-out: Interferon-inducible T-cell alpha chemoattractant (ITAC), CXCL11 (gene 6373); experiment: BSK_hDFCGF_ITAC: BioMAP Diversity Plus: hDFCGF Assay for Interferon-inducible T-cell alpha chemoattractant (ITAC) Biomarker Activity (AID 2284251); settings: primary human foreskin fibroblasts
Summary of the method: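 ELISA readout of I-TAC after 24 h chemical exposure; human dermal foreskin fibroblast primary cells. Positive-direction fitting vs DMSO baseline. Parallel SRB total-protein staining (0.1% SRB after 10% TCA fixation, 560 nm) flags cytotoxicity.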

[10] = read-out: Plasminogen activator inhibitor-1 (PAI1), SERPINE1 (gene 5054); experiment: BSK_KF3CT_PAI1: BioMAP Diversity Plus: KF3CT Assay for Plasminogen activator inhibitor-1 (PAI1) Biomarker Activity (AID 2284252); settings: primary human keratinocytes with fibroblasts
Summary of the method: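 Human primary keratinocyte/foreskin fibroblast co-culture was dosed with compound and sampled at 24 h. PAI-1 was quantified by ELISA, with activity fitted in the positive direction relative to DMSO vehicle as baseline.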

[11] = read-out: Intercellular Adhesion Molecule 1 (ICAM1), ICAM1 (gene 3383); experiment: BSK_BE3C_ICAM1: BioMAP Diversity Plus: BE3C Assay for Intercellular Adhesion Molecule 1 (ICAM1) Biomarker Activity (AID 2284278); settings: primary human bronchial epithelial cells
Summary of the method: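 Primary human bronchial epithelial cells were exposed to compound for 24 h, after which cell-surface ICAM-1 was quantified by ELISA. Activity was fitted in the gain-of-signal direction against DMSO as negative control and baseline.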

[12] = read-out: Interferon-inducible T-cell alpha chemoattractant (ITAC), CXCL11 (gene 6373); experiment: BSK_BE3C_ITAC: BioMAP Diversity Plus: BE3C Assay for Interferon-inducible T-cell alpha chemoattractant (ITAC) Biomarker Activity (AID 2284279); settings: primary human bronchial epithelial cells
Summary of the method: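 BE3C cells (human primary bronchial epithelium), 24 h compound exposure, I-TAC by ELISA, DMSO = negative control/baseline, positive fitting direction.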

[13] = read-out: Interleukin-8 (IL8), CXCL8 (gene 3576); experiment: BSK_BE3C_IL8: BioMAP Diversity Plus: BE3C Assay for Interleukin-8 (IL8) Biomarker Activity (AID 2284280); settings: primary human bronchial epithelial cells
Summary of the method: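 ELISA read-out of IL-8 in human lung bronchial epithelial primary cell cultures, 24 h post-dosing; endpoint analysed as signal increase relative to DMSO baseline.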

[14] = read-out: Epidermal growth factor receptor (EGFR), EGFR (gene 1956); experiment: BSK_BE3C_EGFR: BioMAP Diversity Plus: BE3C Assay for Epidermal growth factor receptor (EGFR) Biomarker Activity (AID 2284281); settings: primary human bronchial epithelial cells
Summary of the method: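 Primary human lung bronchial epithelial cells; compound, 24 h; EGFR measured by ELISA; positive-direction fit vs DMSO baseline.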

[15] = read-out: Matrix Metallopeptidase 9 (MMP9), MMP9 (gene 4318); experiment: BSK_BE3C_MMP9: BioMAP Diversity Plus: BE3C Assay for Matrix Metallopeptidase 9 (MMP9) Biomarker Activity (AID 2284283); settings: primary human bronchial epithelial cells
Summary of the method: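 BE3C, human bronchial epithelial primary cells; 24 h post-dose; MMP-9 by ELISA; positive fit vs DMSO; SRB (0.1%, TCA-fixed, 560 nm) parallel cytotox.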

[16] = read-out: Plasminogen activator inhibitor-1 (PAI1), SERPINE1 (gene 5054); experiment: BSK_CASM3C_PAI1: BioMAP Diversity Plus: CASM3C Assay for Plasminogen activator inhibitor-1 (PAI1) Biomarker Activity (AID 2284284); settings: primary human coronary artery smooth muscle cells;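 further: PAI-1 protein level measured by ELISA 24 h after dosing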
[17] = read-out: Monocyte Chemoattractant Protein-1 (MCP1), CCL2 (gene 6347); experiment: BSK_hDFCGF_MCP1: BioMAP Diversity Plus: hDFCGF Assay for Monocyte Chemoattractant Protein-1 (MCP1) Biomarker Activity (AID 2284285); settings: primary human foreskin fibroblasts
Summary of the method: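 Human foreskin fibroblasts (hDFCGF system) were exposed to compound and secreted MCP-1 was measured by ELISA after 24 hours. Activity was fitted relative to DMSO. Cytotoxicity was checked by SRB total-protein staining in parallel cultures.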

[18] = read-out: Intercellular Adhesion Molecule 1 (ICAM1), ICAM1 (gene 3383); experiment: BSK_hDFCGF_ICAM1: BioMAP Diversity Plus: hDFCGF Assay for Intercellular Adhesion Molecule 1 (ICAM1) Biomarker Activity (AID 2284287); settings: primary human foreskin fibroblasts
Summary of the method: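 Primary human foreskin fibroblasts (hDFCGF system) dosed with chemical; ICAM-1 quantified by ELISA at 24 h relative to DMSO. Parallel SRB total-protein staining to assess overt cytotoxicity.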

Measured: AC50

human Dual Specificity Protein Phosphatase 3 (DUSP3), DUSP3 (gene 1845), sequence (P51452 whole entry, looked up): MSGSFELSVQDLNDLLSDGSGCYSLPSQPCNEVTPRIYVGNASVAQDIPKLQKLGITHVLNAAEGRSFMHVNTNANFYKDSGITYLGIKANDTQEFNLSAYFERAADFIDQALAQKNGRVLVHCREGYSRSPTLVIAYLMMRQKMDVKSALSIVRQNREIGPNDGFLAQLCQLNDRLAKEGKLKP
human Phosphoinositide 3-kinase alpha (PI3Ka), PIK3CA (gene 5290), sequence (P42336 whole entry, looked up): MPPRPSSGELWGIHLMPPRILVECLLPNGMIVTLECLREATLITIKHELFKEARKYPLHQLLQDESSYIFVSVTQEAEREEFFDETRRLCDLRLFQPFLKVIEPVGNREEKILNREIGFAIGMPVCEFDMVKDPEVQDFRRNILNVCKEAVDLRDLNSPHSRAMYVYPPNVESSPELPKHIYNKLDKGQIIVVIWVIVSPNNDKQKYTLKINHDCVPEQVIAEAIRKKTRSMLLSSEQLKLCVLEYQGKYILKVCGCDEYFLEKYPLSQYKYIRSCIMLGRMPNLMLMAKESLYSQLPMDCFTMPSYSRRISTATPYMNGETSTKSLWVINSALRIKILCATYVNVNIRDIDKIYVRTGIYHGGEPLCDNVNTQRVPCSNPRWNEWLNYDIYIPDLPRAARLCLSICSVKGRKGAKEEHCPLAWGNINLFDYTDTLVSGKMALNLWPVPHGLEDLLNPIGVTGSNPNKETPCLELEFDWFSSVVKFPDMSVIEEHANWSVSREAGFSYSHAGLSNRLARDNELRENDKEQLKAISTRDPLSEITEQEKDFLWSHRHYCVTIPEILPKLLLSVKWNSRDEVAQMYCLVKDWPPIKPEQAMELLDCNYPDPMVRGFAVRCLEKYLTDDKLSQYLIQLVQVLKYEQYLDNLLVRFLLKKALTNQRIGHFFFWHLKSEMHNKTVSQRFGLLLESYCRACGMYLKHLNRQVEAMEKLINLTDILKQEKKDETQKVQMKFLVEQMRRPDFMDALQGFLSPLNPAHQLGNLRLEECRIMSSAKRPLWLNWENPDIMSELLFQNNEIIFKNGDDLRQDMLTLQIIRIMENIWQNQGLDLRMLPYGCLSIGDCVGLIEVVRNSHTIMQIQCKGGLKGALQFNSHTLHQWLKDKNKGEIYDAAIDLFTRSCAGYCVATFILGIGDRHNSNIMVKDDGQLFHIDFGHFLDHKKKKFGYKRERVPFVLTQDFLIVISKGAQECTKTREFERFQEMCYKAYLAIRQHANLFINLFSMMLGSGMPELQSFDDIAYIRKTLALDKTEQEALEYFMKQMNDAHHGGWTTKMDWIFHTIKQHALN
human Caspase 5 (CASP5), CASP5 (gene 838), sequence (P51878 whole entry, looked up): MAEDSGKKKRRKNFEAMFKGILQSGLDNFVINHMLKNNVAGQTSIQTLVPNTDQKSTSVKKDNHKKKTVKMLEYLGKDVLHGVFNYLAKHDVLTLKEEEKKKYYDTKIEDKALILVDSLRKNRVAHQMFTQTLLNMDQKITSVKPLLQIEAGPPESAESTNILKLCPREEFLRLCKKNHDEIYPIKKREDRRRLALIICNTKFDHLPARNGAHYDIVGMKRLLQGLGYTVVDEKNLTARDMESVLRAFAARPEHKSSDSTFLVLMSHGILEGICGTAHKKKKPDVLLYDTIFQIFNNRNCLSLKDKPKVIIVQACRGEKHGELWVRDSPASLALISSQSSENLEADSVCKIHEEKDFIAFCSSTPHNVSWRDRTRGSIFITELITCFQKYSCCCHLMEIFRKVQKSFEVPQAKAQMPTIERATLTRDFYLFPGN
Estrogen receptor (Homo sapiens) + Estrogen receptor beta (Homo sapiens), sequence (P03372 whole entry, looked up): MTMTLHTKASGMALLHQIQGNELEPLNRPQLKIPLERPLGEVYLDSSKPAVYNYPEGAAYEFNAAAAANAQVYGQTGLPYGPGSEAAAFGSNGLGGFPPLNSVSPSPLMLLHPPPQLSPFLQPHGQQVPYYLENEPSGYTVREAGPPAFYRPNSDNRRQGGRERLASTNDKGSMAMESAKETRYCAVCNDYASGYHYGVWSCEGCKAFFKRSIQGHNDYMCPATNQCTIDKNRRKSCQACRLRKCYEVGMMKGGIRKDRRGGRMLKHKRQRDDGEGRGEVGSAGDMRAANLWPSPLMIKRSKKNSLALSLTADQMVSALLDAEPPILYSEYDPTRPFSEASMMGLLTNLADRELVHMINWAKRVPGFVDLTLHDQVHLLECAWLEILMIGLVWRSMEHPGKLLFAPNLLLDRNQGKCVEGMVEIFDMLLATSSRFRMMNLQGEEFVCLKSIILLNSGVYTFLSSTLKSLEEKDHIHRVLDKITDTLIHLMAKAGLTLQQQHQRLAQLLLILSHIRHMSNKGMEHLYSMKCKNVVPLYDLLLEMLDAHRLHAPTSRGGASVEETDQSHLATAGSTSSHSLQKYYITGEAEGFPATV
Estrogen receptor (Homo sapiens) + Estrogen receptor beta (Homo sapiens), sequence (Q92731 whole entry, looked up): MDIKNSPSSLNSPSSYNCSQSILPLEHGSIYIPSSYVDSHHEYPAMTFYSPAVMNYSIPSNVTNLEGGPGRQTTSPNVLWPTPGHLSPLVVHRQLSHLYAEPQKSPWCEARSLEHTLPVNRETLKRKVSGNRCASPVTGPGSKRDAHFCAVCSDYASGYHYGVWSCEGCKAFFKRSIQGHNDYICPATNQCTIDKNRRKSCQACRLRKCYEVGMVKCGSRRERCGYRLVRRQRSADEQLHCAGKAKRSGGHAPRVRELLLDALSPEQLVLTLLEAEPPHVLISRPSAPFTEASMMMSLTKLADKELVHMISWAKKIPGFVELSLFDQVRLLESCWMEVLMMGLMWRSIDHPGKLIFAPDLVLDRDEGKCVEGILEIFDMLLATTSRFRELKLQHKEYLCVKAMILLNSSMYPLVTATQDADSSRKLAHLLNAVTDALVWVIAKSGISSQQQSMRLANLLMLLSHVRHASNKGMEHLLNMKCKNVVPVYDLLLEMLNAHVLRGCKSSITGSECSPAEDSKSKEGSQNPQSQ

c1ccc(P(c2ccccc2)c2ccccc2)cc1
active: [1] 28.5 µM

CC1OC(C)OC(C)O1 (configuration not stated)
inactive: [2] | [3]

Nc1ccc(-c2ccc(N)c(N)c2)cc1N
inactive: [4]
active: [2] 5.41 µM | [3] 8.44 µM | [5] 14.1 µM

CC(C)(C)C(O)C(Oc1ccc(-c2ccccc2)cc1)n1cncn1 (configuration not stated)
active: [6] 0.114 µM
inactive: [7]

Oc1ccc(C2(c3ccc(O)cc3)c3ccccc3-c3ccccc32)cc1
inactive: [14]
active: [8] 7.47 µM and 7.4 µM | [9] 1.8 µM and 1.21 µM | [10] 5.43 µM | [11] 7.57 µM and 7.24 µM | [12] 5.43 µM and 5.42 µM | [13] 6.88 µM and 5.35 µM | [15] 383 nM and 5.33 µM | [16] 20 µM | [17] 3.59 µM and 2.48 µM | [18] 3.15 µM and 2.69 µM

ClCC(Cl)Cl
inactive: [4]

COc1ccc(CO)cc1
inactive: [8] | [9] | [10] | [11] | [12] | [13] | [14] | [15] | [16] | [17] | [18]
